Data: PubChem BioAssay (NCI)
This is part of a sample that, as a whole, favours compounds with a hit. Of some 79,000 tested, about 15% had one in any assay. Values without a mark were called inactive. Activity calls are given as the source filed them. Rule as the data show it: active = growth inhibition above about 70%; inactive = the rest.

What was measured:
[1] = NCI Yeast Anticancer Drug Screen. Data for the rad50 strain (AID 155);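 also: 0% = growth of vehicle-only cultures of the same strain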; conditions: S. cerevisiae rad50 strain growth inhibition; at 50.0 µM; hits give high values
Procedure, shortened: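 Inhibition values express reduced yeast growth in compound-treated cultures relative to vehicle-treated controls.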

[2] = NCI Yeast Anticancer Drug Screen. Data for the mec2-1 strain (AID 157); conditions: S. cerevisiae mec2-1 strain, at 50.0 µM, hits give high values
Procedure, shortened: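 Compounds were applied to mec2-1 yeast cells. Their growth was then compared with that of vehicle-treated cultures to give growth inhibition.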

[3] = NCI Yeast Anticancer Drug Screen. Data for the sgs1 mgt1 strain (AID 161);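 also: 0% = growth of cultures given vehicle only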; conditions: S. cerevisiae sgs1 mgt1 strain, at 50.0 µM, hits give high values
Procedure, shortened: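 This yeast growth screen uses a strain with defined DNA-repair lesions; compound-treated growth is compared with vehicle-treated growth.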

[4] = NCI Yeast Anticancer Drug Screen. Data for the cln2 rad14 strain (AID 165);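 also: 0% = growth equal to vehicle treated cultures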; conditions: S. cerevisiae cln2 rad14 strain, at 50.0 µM, hits give high values
Procedure, shortened: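 Strain: cln2 rad14 yeast, altered in cell cycle control and DNA damage repair. Read-out: growth inhibition vs vehicle.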

[5] = NCI Yeast Anticancer Drug Screen. Data for the bub3 strain (AID 167); conditions: S. cerevisiae bub3 mutant strain, at 50.0 µM, hits give high values
Procedure, shortened: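 Steps: expose the mutant yeast strain to compound; grow alongside vehicle-treated cultures; measure growth; express inhibition against the vehicle cultures.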

[6] = NCI Yeast Anticancer Drug Screen. Data for the mlh1 rad18 strain (AID 175); conditions: S. cerevisiae mlh1 rad18 strain growth inhibition; at 50.0 µM; hits give high values
Procedure, shortened: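 A repair-deficient yeast strain is exposed to test compound, and growth is scored relative to vehicle-treated controls.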

SMILES | growth inhibition [1] | growth inhibition [2] | growth inhibition [3] | growth inhibition [4] | growth inhibition [5] | growth inhibition [6]
Cc1ccc(C)c(NC(=O)CC/C(=N\NC(=O)c2c(O)ccc3ccccc23)C(C)C(=O)c2ccc(O)cc2)c1 (stereo not drawn) | 10.2% | 36.5% | -5.55% | 12.6% | 16.1% | 20.8%
O=C(CO)c1ccccc1 | -11.9% | 10.3% | -3.8% | 25.6% | 4% | 19.6%
C=CCC1C(=O)NN=C1C (stereo not drawn) | 5.05% | -12.1% | -10.7% | -22.5% | -5.5% | 2.45%
Cc1nc2ccccc2c(=O)n1NC(=O)c1ccc([N+](=O)[O-])cc1 | -43.4% | -26.4% | -13.5% | -21.4% | -10.8% | -19.1%
CCCNc1nc(C)nc2[nH]cc(C)c12 | 7.35% | -5.1% | -3.15% | -31.1% | -7.7% | -7.65%
COc1ccc(Nc2nc3c([nH]2)c(=O)n(C)c(=O)n3C)cc1 | -15.6% | 5.1% | -11.3% | 6.9% | -1.3% | 13.3%
COc1ccc2nc(NC(=O)Nc3ccc(Cc4ccc(NC(=O)Nc5nc6ccc(OC)cc6s5)cc4)cc3)sc2c1 | -14.4% | -19.6% | -10.3% | 10.3% | -8.65% | -12%
CC1(C)C=C(C(Br)c2ccc(Cl)cc2)C(=O)c2ccccc21 (stereo not drawn) | 96.8% (active) | 97.4% (active) | 98.2% (active) | 94.7% (active) | 88.2% (active) | 98.2% (active)
CC(C)(C)c1ccc2c(c1)C(C)(C)CCC2(C)C | 12.8% | 0.8% | 3.05% | -52.6% | 8.3% | 19.2%
O=C(O)CC(c1ccccc1Cl)C(CC(=O)O)c1ccccc1Cl (stereo not drawn) | 5.55% | -1.55% | -2.55% | 11.6% | -1.05% | 3.4%
C#Cc1cccc(N=Cc2cc(Cl)cc(C)c2O)c1 | 16.1% | 10.8% | 36.5% | 10.1% | 37.7% | 33.7%
COc1ccccc1-c1nc2ccccc2c(=O)[nH]1 | 12.8% | -25.9% | -14.1% | 8.5% | 6.4% | 2.25%
COc1cc2c3c(c1)[nH]c(=S)n3C(=O)C(c1ccccc1)S2 (stereo not drawn) | -32.5% | 5.8% | -3.5% | 40.6% | 10.1% | -27.8%
COc1ccc2nc3cc(Cl)ccc3c(Sc3ccc(NC(C)=O)cc3)c2c1 | 22.1% | -5% | -2.5% | 11.3% | 11.3% | 9.1%
CC(=O)OCC1C(OC(C)=O)C(OC(C)=O)C(n2cnc3c(N)ncnc32)N1C(C)=O (stereo not drawn) | 17.1% | 3.75% | 16.3% | 11.4% | 1.5% | 4.35%
CCCCCC(Cl)(CC)CCCCC | -23.4% | -0.6% | -16.6% | -39.7% | 1.45% | -8.85%
COc1cc(C)cc(O)c1C=O | 9.9% | -9.95% | -0.1% | -17.1% | -0.2% | 3.45%
O=C1C(Cl)N(c2ccc([N+](=O)[O-])cc2)C1c1c[nH]c2ccccc12 (stereo not drawn) | -4.2% | -38.6% | -0.3% | 8.75% | 19.2% | -31.4%
Cn1c[n+](C)c([S-])n1 | -13.2% | 2.6% | -12.1% | -8.45% | 3% | -5.25%

SMILES | growth inhibition [1] | growth inhibition [2] | growth inhibition [3] | growth inhibition [4] | growth inhibition [5] | growth inhibition [6]
CCNC(=O)c1ccccc1C(=O)c1ccccc1 | -4.55% | 1.2% | 6.55% | 12.8% | -0.75% | 11.5%
O=c1c2cccnc2ncn1CCCN1CCCCC1 | -23.8% | 1.85% | 9.25% | -7.5% | 5.65% | -6.25%
O=C(O)C(O)(O)C(=O)O | -2.9% | -11.2% | -12.6% | 22.6% | 5.8% | -4.05%
O=C(CCC(=O)Nc1cc(Cl)ccc1Cl)CC(=O)c1ccc(Cl)cc1 | 14.1% | 24.9% | 10.4% | 11% | -1.65% | -6.75%
O=C1/C(=C/c2ccccc2)CC/C1=C\c1ccccc1 | 5.35% | 17.6% | 31.8% | 20.2% | 19.8% | 3.85%
Cc1ccccc1/C=N/Nc1ccc([N+](=O)[O-])cc1[N+](=O)[O-] | -2.45% | 13.4% | -1.75% | -35.1% | -25.1% | -11.8%
c1ccc2[nH]c3c(N=NC4=NCCN4)c4ccccc4c-3nc2c1 | -10.5% | -56.2% | 10.1% | -5.85% | -15.3% | 12.8%
OC(CNc1ccccn1)c1ccccc1 (stereo not drawn) | -3.9% | -44.6% | -35.6% | 29.2% | -33.8% | 16.2%
COC(=O)c1ccccc1OC(C)=O | 9.8% | 11.4% | -0.4% | 13.8% | 1.5% | -10.7%
CC(=O)OC1CCC2(C)C(=CCC3C2CCC2(C)C(/C(C)=N/NC(N)=S)=CCC32)C1 (stereo not drawn) | 58.8% | 55.4% | 67.6% | 49.6% | 37.7% | 54.1%
CC(=O)N/N=C(\N)c1nc2c(n3nc(C)nc13)CCCC2 | -17.6% | -19% | -1.2% | -18.4% | -5.05% | 5.5%
CNc1nc(C(F)(F)F)nc2[nH]ncc12 | 5.15% | 17.9% | -7.65% | -16.9% | -20.6% | -20.9%
C=C(C)C(=O)Nc1ccc(NS(=O)(=O)c2ccc(C(C)CC)cc2)c(O)c1 (stereo not drawn) | 9.3% | -8.7% | 18.1% | 35.5% | 14.9% | 1.2%
CCC1NC(=O)C(NC(=O)c2ncccc2O)C(C)OC(=O)C(c2ccccc2)NC(=O)C2CC(=O)CCN2C(=O)C(Cc2ccccc2)N(C)C(=O)C2CCCN2C1=O (stereo not drawn) | -6.9% | -32.6% | -29.1% | -17.4% | -6.45% | 0.3%
CC(/C=N/N(C)C1=NCCCN1)=N/N(C)C1=NCCCN1 | 14.3% | 1.6% | -7.35% | -35.6% | -2.55% | 11.2%
COc1cccc2c1C(=O)C=CC2=O | 76.8% (active) | 80.7% (active) | 84.3% (active) | 87.2% (active) | 87.2% (active) | 91.8% (active)
CCCCCCCCCCC(=O)OCC | -30.2% | 0.65% | -21.4% | -1.85% | 1.2% | -32.8%
N#C/C=C\c1ccc(C#N)cc1 | 28.1% | -1.5% | 20.3% | 6.85% | 25.1% | 19.9%
Nc1cccc2nsnc12 | 3% | -36.6% | -42.2% | 30.1% | -5.05% | -15.7%
